From PubChem BioAssay AID588342 (National Center for Advancing Translational Sciences (NCATS), 2011) come the findings set out here.

In all, about 360,000 compounds went through this assay and about 25,000 (6.9%) were called active. Entries that show only a call come without a potency. Roughly 9% stayed inconclusive and do not appear here. The call rests on the fitted dose curve; in most records, active means well fitted inhibition curve with a large enough effect; inconclusive means small, poorly fitted or top-dose-only effect; inactive means flat fitted curve, though single readings scatter. Only a selection was taken, and actives are over-represented in it overall.
Potency means the concentration at half of the fitted maximal effect.

Chain of Luciferin 4-monooxygenase (Photinus pyralis) (P08659 whole entry, looked up): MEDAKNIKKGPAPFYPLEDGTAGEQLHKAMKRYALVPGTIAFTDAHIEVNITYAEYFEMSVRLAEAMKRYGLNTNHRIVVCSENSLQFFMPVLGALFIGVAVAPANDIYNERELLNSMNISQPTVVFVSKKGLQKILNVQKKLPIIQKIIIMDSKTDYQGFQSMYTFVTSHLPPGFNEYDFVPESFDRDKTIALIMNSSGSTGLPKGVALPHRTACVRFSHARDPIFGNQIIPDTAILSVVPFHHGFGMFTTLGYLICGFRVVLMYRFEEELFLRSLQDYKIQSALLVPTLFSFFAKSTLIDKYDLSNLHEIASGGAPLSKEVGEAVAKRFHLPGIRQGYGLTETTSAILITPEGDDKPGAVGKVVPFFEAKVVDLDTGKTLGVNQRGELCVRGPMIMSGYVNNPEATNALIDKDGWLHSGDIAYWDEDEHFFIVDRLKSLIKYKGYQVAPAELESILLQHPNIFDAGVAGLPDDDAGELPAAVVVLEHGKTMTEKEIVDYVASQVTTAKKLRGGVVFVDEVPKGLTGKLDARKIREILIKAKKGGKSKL

This test concerns the target Luciferin 4-monooxygenase (Photinus pyralis) (UniProt P08659). Description: qHTS profiling assay for firefly luciferase inhibitor/activator using purifed enzyme and Km concentrations of substrates (counterscreen for miR-21 project). Further: nearly all actives have a fitted effect of over 55% in size. To be noted: purified FLuc, luminescence inhibition; series mostly up to 57.5 µM. Summed up:
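Purified P. pyralis luciferase, 10 nM final, with Km-level 10 uM D-luciferin and 10 uM ATP in 50 mM Tris acetate pH 7.5, 10 mM Mg acetate, 0.01% Tween-20, 0.05% BSA; 6-point qHTS titration about 60 µM downward; luminescence read.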
On to `COc1ccc(CC(=O)NCCc2sc3nc(-c4ccc(OC)cc4)nn3c2C)cc1`, for which the Potency result was “inactive”. `CCCN=C1NC(=O)C(CC(=O)NCCc2ccc(OC)c(OC)c2)S1` (stereo not drawn): the Potency entry was “inactive”. Then `Cc1cc(/C=N/Nc2ccc([N+](=O)[O-])cn2)c(C)n1-c1cccc(C(=O)O)c1`, with “inactive”; and `CCOC(=O)/C(C#N)=C/c1ccc(N2CCCCC2)cc1`, with 2.69 µM (active); and `CCN(CC)CCCNC(=O)c1cn(C)c2ccc(S(=O)(=O)N(C)C3CCCCC3)cc2c1=O`, with “inactive”. `CCOC(=O)/C(C#N)=C/c1ccc(OCC(=O)Nc2ccccc2)c(OC)c1`: the Potency entry is “inactive”. Then `Cc1ccccc1-c1nc(SCC(=O)N(C)c2ccccc2)c2c(=O)n(C)c(=O)n(C)c2n1`, with “inactive”. With `Cc1oc2ncnc(N3CCCCC3)c2c1C(=O)N1CCN(c2cccc(Cl)c2)CC1`, the Potency entry is “inactive”.

For `CC(C)c1nc2ccc(C(=O)O)cc2[nH]1`, the Potency is 15.1 µM (active). `CC(=O)Nc1ccc(NC(=O)CSc2nnc3c4cc(Br)ccc4n(C)c3n2)cc1`: the Potency entry is “inactive”. `CCCn1nc(NC(=O)C(C)C)c2cc3cc(OC)ccc3nc21`: the Potency entry was “inactive”.

Regarding `Cc1ccc(CNS(=O)(=O)c2ccc(-c3cc(C(F)(F)F)on3)s2)cc1`, the Potency entry is “inactive”. For the compound `Cc1ccc(Nc2ncnc3c2cnn3C)c(C)c1`, the Potency entry was “inactive”.

Take `COc1ccc(C(F)(F)F)cc1NC(=O)c1sc2nc(-c3cccs3)ccc2c1N`: the Potency result is “inactive”. Regarding `COc1ccc(C(=O)Nc2ccc(C(=O)NCC3CCCO3)cc2)c(OC)c1OC` (stereo not drawn), the Potency entry is “inactive”. Take `O=C(Nc1cccc(-c2nc3ccccc3[nH]2)c1)c1ccc(C(=O)Nc2cccc(-c3nc4ccccc4[nH]3)c2)cc1`: the Potency was 12 µM (active).

With `CCOC(=O)C1CCCN(Cc2nc(N)nc(Nc3ccc(C)cc3)n2)C1` (stereo not drawn), the Potency result is “inactive”. Turning to `O=C(Nc1cccc2cccnc12)c1cccc(N2C(=O)CCC2=O)c1`, the Potency was 13.5 µM (active). For the compound `Cc1ccc(-c2cn3cc([N+](=O)[O-])ccc3n2)cc1`, the Potency was 0.757 µM (active). Then `O=C(OCc1ccccc1F)c1ccc2c(c1)OCCO2`, with 6.01 µM (active).

`Cc1cccc(NC(=O)c2sc3nc(N4CCOCC4)c4c(c3c2N)CCCC4)c1`: the Potency entry was “inactive”. As for `COc1ccc(Cl)cc1NC(=O)CN(C)CC(=O)Nc1ccc2c(c1)OCO2`, the Potency entry is “inactive”. Then `CN(CC(=O)Nc1cccc(F)c1)CC(=O)Nc1cccc([N+](=O)[O-])c1`, with “inactive”; and `O=C(COC(=O)CCCNC(=O)c1ccc(Cl)cc1)Nc1cc(Cl)ccc1Cl`, with 16.9 µM (active); and `Cc1ccc(C(=O)Nc2cc3c(cc2N2CCCC2)n(C)c(=O)c(=O)n3C)cc1`, with “inactive”.

For `CC(=O)c1c(Nc2ccccc2)sc(C(=O)c2ccccc2)c1C`, the Potency entry was “inactive”. Turning to `Cc1cc2cc3c(N)[nH]nc3nc2cc1C`, the Potency was 4.78 µM (active). As to `CCCn1c(=O)c(C(=O)Nc2cc(C)ccn2)c(O)c2ccccc21`, the Potency result is “inactive”. As to `O=C(CNCc1ccc(Cl)cc1)Nc1cccc(C(=O)O)c1`, the Potency entry was “inactive”. On to `COC(=O)Cn1cc(/C=C/[N+](=O)[O-])c2ccccc21`, for which the Potency result is “inactive”.

Regarding `Cn1c(=O)nc2n(-c3ccc(Br)cc3)c3cccc(Cl)c3cc-2c1=O`, the Potency result was “inactive”.

For `O=C(OCC(=O)N1CCN(C(=O)c2ccco2)CC1)c1ccc(Cl)c(Cl)c1`, the Potency entry is “inactive”.

Turning to `O=C(COc1cc(Cl)c(Cl)cc1Cl)NCCc1ccccn1`, the Potency result is “inactive”.

Consider `Fc1ccc(-c2nn(-c3ccccc3Cl)c3c2cnc2ccccc23)cc1`, for which the Potency result is “inactive”. As for `O=C(Nn1c(SCc2ccc([N+](=O)[O-])cc2)nc2ccccc2c1=O)c1ccc(F)cc1`, the Potency is 16.9 µM (active). As to `COc1ccc2ccn(C)c2c1`, the Potency result was “inactive”. Take `CC1CCN(C(=S)c2cccc(O)c2)CC1`: the Potency result was “inactive”. Then `CCc1noc(C)c1C(=O)NNC(=O)c1ccc(F)cc1`, with “inactive”; and `COc1ccc(C2CC(c3ccc(C)cc3)Nc3ncnn32)cc1` (stereo not drawn), with “inactive”; and `CCCOc1cccc(C(=O)Nc2ccccc2C(=O)N2CCN(C)CC2)c1`, with “inactive”.

Regarding `CC(C)CCNC(=O)CC1C(=O)N(Cc2ccccc2)C(C)c2nc3ccccc3n21` (stereo not drawn), the Potency entry was “inactive”. Consider `Cc1ccc(S(=O)(=O)N2CCN(C(=O)COC(=O)c3c(C)noc3C)CC2)c(C)c1`, for which the Potency entry was “inactive”. Then `COc1ccc(CNc2nc(-c3ccc(Cl)cc3)cc(C(F)(F)F)n2)cc1`, with “inactive”. Then `C/C(=N\Nc1ncc(Cl)cc1Cl)c1cccs1`, with 9.53 µM (active); and `O=C(c1ccc2c(c1)N(Cc1ccccc1)C(=O)c1ccccc1S2(=O)=O)N1CCC(Cc2ccccc2)CC1`, with “inactive”; and `Cc1occc1C(=O)NNC(=S)NCC(C)C`, with “inactive”. As for `CCCc1nn2c(=O)cc(COC(=O)c3ccc(NC(=O)C(C)Oc4ccccc4)cc3)nc2s1` (stereo not drawn), the Potency result was “inactive”. Then `Cc1cc(/C=C2/SC(=O)N(CC(=O)OC(C)C)C2=O)c(C)n1C`, with 15.1 µM (active). Then `CC1(C)Cc2ccccc2/C(=C/C(=O)c2ccccc2)N1`, with “inactive”; and `CCCCCCOc1ccc(OC(=O)c2cccnc2)cc1`, with “inactive”; and `C(=N\Nc1ccc2ccccc2n1)/c1ccc2c(c1)OCO2`, with 0.19 µM (active). Then `Cc1cc(C)c(C#N)c(SCc2ccccc2C(=O)O)n1`, with “inactive”; and `COc1ccccc1CNC(=O)c1cc(=O)c2ccccc2o1`, with “inactive”.

With `CCOC(=O)c1ccc(NC(=O)C2CC(=O)N(c3ccc(C(C)C)cc3)C2)cc1` (stereo not drawn), the Potency entry was “inactive”. As for `O=C(c1cc(COc2ccc(F)cc2F)on1)N1CCOCC1`, the figure is 16.9 µM (active); as for `COc1ccc(CNC(=O)c2ccc3oc(C(C)C)nc3c2)cc1`, 15.1 µM (active).

On to `O=C(CCNC(=O)c1ccc(Br)cc1)Nc1cccc(S(=O)(=O)N2CCCCC2)c1`, for which the Potency entry was “inactive”. With `COc1ccc2c(c1)c(=O)c(S(=O)(=O)c1ccc(F)cc1)cn2CC(=O)Nc1ccc(C)cc1C`, the Potency result was “inactive”.

Regarding `CN(C)S(=O)(=O)c1cccc(NC(=S)N/N=C/C(=O)c2ccccc2)c1`, the Potency result is “inactive”.

In the case of `COc1ccc(N2C(=O)c3cccc4cccc(c34)C2=O)nn1`, the Potency entry was “inactive”. As to `CC(=O)N1CCc2cc(S(=O)(=O)NC(Cc3ccccc3)C(=O)NCc3ccc(C)cc3)ccc21` (stereo not drawn), the Potency entry is “inactive”. Take `CC(NC(=O)Nc1cccc([N+](=O)[O-])c1)c1ccc2c(c1)OCO2` (stereo not drawn): the Potency result was “inactive”.

As to `CCOC(=O)CSc1nnc(NC(=O)c2cccc(S(=O)(=O)N3CCCCC3)c2)s1`, the Potency result is “inactive”.
